Measured values published in PubChem BioAssay (NCI).
About 83,000 compounds went through this panel and 20% of them were active in at least one assay; those are over-represented in the sample as a whole.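 Cell lines were cultured in 96-well plates, exposed to a single compound concentration, and assessed for percent growth 48 hours later.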 A number with no mark means an inactive call. Active and inactive are the calls of the source. The calls were made as follows: active = growth percent below 10; inactive = the rest.

Assays:
Test in all cases: NCI-60 one-dose screen, 48 h (100 = growth as untreated, 0 = no growth, -100 = all killed)
Conditions in all cases: 10 µM unless noted
SK-MEL-2 melanoma = tested on: SK-MEL-2 melanoma
EKVX NSCLC = tested on: EKVX NSCLC
SN12C renal = tested on: SN12C renal
UO-31 renal = tested on: UO-31 renal
TK-10 renal = tested on: TK-10 renal
ACHN renal = tested on: ACHN renal
CAKI-1 renal = tested on: CAKI-1 renal
A498 renal = tested on: A498 renal
CCRF-CEM leukemia = tested on: CCRF-CEM leukemia
MOLT-4 leukemia = tested on: MOLT-4 leukemia

| SMILES | growth (SK-MEL-2 melanoma) | growth (EKVX NSCLC) | growth (SN12C renal) | growth (UO-31 renal) | growth (TK-10 renal) | growth (ACHN renal) | growth (CAKI-1 renal) | growth (A498 renal) | growth (CCRF-CEM leukemia) | growth (MOLT-4 leukemia) |
| --- | --- | --- | --- | --- | --- | --- | --- | --- | --- | --- |
| Cc1ccc2c(n1)C(=O)C(Br)=C(C1CCCC1)C2=O | 112% | 98.9% | 95.2% | 78.3% | 120% | 77.9% | 90.8% | 108% | 26.2% | 34.6% |
| CC1=NC2=Nn3c(c4cnn(-c5ccccc5)c4n/c3=N\N)NN2C(c2ccccc2)=C1 | 101% | 80.7% | -63.4% (active) | 70.3% | 109% | 85.8% | 76.5% | 91% | 101% | 103% |
| O=c1[nH]c(Cc2nc3ccccc3s2)nc2cc(Br)ccc12 | 57.5% | 87.5% | 81.3% | 37.3% | 94.3% | 35.9% | 58.7% | 95.7% | 56.2% | 59% |
| O=C(O)CCCN1C(=O)/C(=C/c2cn(-c3ccccc3)nc2-c2ccc([N+](=O)[O-])cc2)SC1=S | 77.6% | 67% | 50% | 40.2% | 78.2% | 56.8% | 65.1% | 88.2% | 27.6% | 54.5% |
| CS(=O)(=O)Nc1cncc(-c2ccc3ncnc(Nc4cncc(Cl)c4)c3c2)c1 | 67.6% | 96.1% | 84.3% | 77.7% | 65.2% | 96% | 94.9% | 70.5% | 35.7% | 78.4% |
| CCc1ccc(CCCC(=O)O)cc1 | 103% | 96.3% | 93.7% | 92.1% | 99.9% | 101% | 94% | 95% | 104% | 98.8% |
| Cc1ccc2c(n1)C(=O)C(Br)=C(CC(C)C)C2=O | 110% | 104% | 98.8% | 87.2% | 115% | 68.6% | 92.7% | 106% | 24.2% | 19.5% |
| O=C(/C=C/c1cccc(Cl)c1)c1cccc(OCCCOc2cccc(C(=O)/C=C/c3cccc(Cl)c3)c2)c1 | 116% | 99% | 96.4% | 66.8% | 125% | 97.3% | 70.4% | 102% | 98.1% | 96.9% |
| O=C1/C=C/[C@@H](O)[C@@H]2C[C@@H](O)C[C@H]2/C=C/CCC[C@H](CCc2ccccc2)O1 | -8.8% (active) | 8.4% (active) | 11.8% | 14.7% | -26% (active) | 7.03% (active) | -8.69% (active) | -28.2% (active) | 13.1% | 9.48% (active) |
| CN(C)CC1CCC(CN(C)C)C1=O (configuration not stated) | 96.8% | 133% | 106% | 85.4% | 92.1% | 110% | 108% | 103% | 27.9% | 64.4% |
| Cc1cc(N2CCN(CC(=O)Nc3ccc4c(ccn4C)c3)CC2)nc(N2CCCCCC2)n1 | 92.1% | 86.2% | 98% | 67.1% | 87.2% | 88.4% | 84.6% | 46.3% | 35.3% | 85.3% |
| Nc1c(C(=O)Nc2ccccc2F)sc2nc3c(cc12)CCCC3 | 43.7% | 41.2% | 40% | 46.9% | 60.9% | 50.7% | 57.4% | -0.37% (active) | 22.5% | 27% |
| CC/C(=C(/c1ccc(Cl)cc1)c1ccc(OCCN2CCCCC2)cc1)c1ccc(OC)cc1 | 90.6% | 58.5% | 74.8% | 66.2% | 80.7% | 81.2% | 72.3% | 118% | 28.8% | 25.8% |
| O=C(C[C@]1(O)C(=O)Nc2ccccc21)c1cccc(C(F)(F)F)c1 | 91.2% | 99.5% | 80% | 58.1% | 138% | 88.2% | 81.7% | 99.8% | 97% | 96% |
| CCN(CC)c1ccc(\C=N/N=C(N)/C(N)=N\N=C/c2ccc(N(CC)CC)cc2)cc1 | 97.7% | 104% | 105% | 82.9% | 113% | – | 88.9% | 102% | 89% | 95.8% |
| COc1cc2oc(-c3cccc(NC(=O)c4ccccc4)c3)cc(=O)c2c(OC)c1OC | 76.8% | 103% | 76.2% | 51% | 91.3% | – | 87.2% | 59.4% | 45.7% | 40.7% |
| COc1ccc(C(=O)Nc2cccc(-c3cc(=O)c4c(OC)c(OC)c(OC)cc4o3)c2)cc1 | 61.3% | 77.3% | 50% | 26.5% | 76.7% | – | 57.4% | 69.3% | 27.5% | 23.3% |
